The text below walks through data of article PMC5540273 (PLoS ONE, 2017).

Test systems include PAK2; PAK3; PAK4; PAK6; PAK7; PDGFRA; PDGFRB.
Common to all, as to settings: concentration: 1 μM, replicates: in singlicate; n = 1
For another experiment, the system named is T1, PCTK1.
T1 construct: gene CDK16

The test system of another experiment is T2, PCTK2.
T2 construct: gene CDK17

The next experiment concerns T3, PCTK3.
T3 construct: gene CDK18
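Note: KINOMEscan kinase panel screen.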

As for `C[C@@H]1CC[C@H](C(=O)NC2CCCCC2)CN1c1cc(-c2ccc3c(N)n[nH]c3c2)nc(N)n1` [GSK2291363], the “%Inh” value in the experiment with PAK2 worked out at 17%; in the experiment on PAK3 it was 0%; with PAK4 it was 0%; in the experiment on PAK6, 3%; with PAK7 it was 17%; in the experiment on PCTK1 it was 2%. The “%Inh” value in the experiment with PCTK2 came out at 10%; with PCTK3, 32%; in the experiment on PDGFRA it was 0%; with PDGFRB it was 34%.

Take `Nc1n[nH]c2ncc(-c3ccccc3)cc12` [SB-517081]: the “%Inh” value was found to be 17% with PAK2; 0% in the experiment on PAK3; 0% with PAK4; 0% with PAK6; 0% in the experiment on PAK7; 3% in the experiment on PCTK1. Moreover, the “%Inh” value in the experiment with PCTK2 worked out at 0%; with PCTK3, 31%; with PDGFRA it was 51%; with PDGFRB it was 97.3%.

With `Nc1nc(-c2ccccc2F)c(-c2ccnc3ccccc23)s1` [GW560459], the “%Inh” value in the experiment with PAK2 is 18%; in the experiment on PAK3 it was 14%; in the experiment with PAK4, 0%; in the experiment on PAK6, 0%; in the experiment on PAK7, 0%; in the experiment with PCTK1 it was 9%. Moreover, the “%Inh” value in the experiment with PCTK2 was determined as 0%; in the experiment on PCTK3 it was 13%; in the experiment with PDGFRA, 0%; with PDGFRB, 6%.

Take `CCc1nc(-c2cccc(C)c2)c(-c2ccncc2)s1`: the “%Inh” value was 16% in the experiment on PAK2; 0% in the experiment on PAK3; 15% with PAK4; 3% in the experiment on PAK6; 0% with PAK7; 0% in the experiment with PCTK1. The “%Inh” value in the experiment on PCTK2 came to 1%; in the experiment on PCTK3, 2%; in the experiment with PDGFRA it was 0%; in the experiment with PDGFRB it was 70%.

As to `COc1ccc(-c2cc3c(C)nc(N)nc3n([C@H]3CC[C@H](O)CC3)c2=O)cn1`, the “%Inh” value in the experiment with PAK2 is given as 11%; in the experiment on PAK3 it was 0%; with PAK4 it was 21%; with PAK6, 0%; in the experiment with PAK7, 0%; in the experiment on PCTK1, 0%. Moreover, the “%Inh” value in the experiment with PCTK2, with PCTK3, in the experiment with PDGFRA and in the experiment on PDGFRB was 0% throughout.

With `Cn1c(=O)c(F)c(Nc2ccc(I)cc2F)c2c(=O)n(OC[C@H](O)CO)cnc21`, the “%Inh” value in the experiment with PAK2 is given as 7%; in the experiment on PAK3, 1%; in the experiment on PAK4, 8%; in the experiment on PAK6, 20%; with PAK7, 0%; with PCTK1, 0%. The “%Inh” value is 11% in the experiment with PCTK2, 5% in the experiment with PCTK3, 0% with PDGFRA and 11% with PDGFRB.

Take `FC(F)(F)c1ccc(-c2ncn(CCCN3CCOCC3)c2-c2ccncc2)cc1` [SB-217780]: the “%Inh” value in the experiment on PAK2 is listed as 34%; in the experiment on PAK3, 12%; in the experiment on PAK4, 21%; in the experiment on PAK6 it was 17%; with PAK7, 0%; in the experiment on PCTK1, 10%. The “%Inh” value in the experiment on PCTK2 is 0%; with PCTK3, 20%; with PDGFRA it was 34%; in the experiment with PDGFRB, 32%.

As for `Cl.NS(=O)(=O)c1cccc(Nc2cc(-c3ccc(F)cc3)n[nH]2)c1` [GW824645], the “%Inh” value came out at 26% in the experiment on PAK2; 0% in the experiment with PAK3; 0% in the experiment with PAK4; 4% in the experiment with PAK6; 0% with PAK7; 0% with PCTK1. In addition, the “%Inh” value in the experiment on PCTK2 was found to be 13%; in the experiment with PCTK3, 5%; with PDGFRA, 75%; in the experiment with PDGFRB, 96.1%.

`O=C(NCc1cccs1)c1cc(C(=O)c2c(Cl)cccc2Cl)c[nH]1` [GW823670]: the “%Inh” value in the experiment with PAK2 amounted to 38%; in the experiment with PAK3, 10%; in the experiment on PAK4, 0%; with PAK6 it was 0%; in the experiment with PAK7 it was 0%; in the experiment on PCTK1 it was 0%. The “%Inh” value in the experiment with PCTK2 was found to be 0%; in the experiment with PCTK3, 13%; in the experiment on PDGFRA, 0%; in the experiment with PDGFRB it was 0%.

In the case of `Nc1ncnc2c1ncn2-c1cccc2ccccc12` [SKF-97184], the “%Inh” value with PAK2 was determined as 56%; in the experiment on PAK3 it was 0%; in the experiment with PAK4, 0%; with PAK6, 0%; in the experiment with PAK7, 0%; in the experiment on PCTK1, 0%. Besides, the “%Inh” value is listed as 100% in the experiment with PCTK2, 10% in the experiment with PCTK3, 0% in the experiment with PDGFRA and 7% in the experiment on PDGFRB.

As for `CN1C(=O)C(Nc2ccccc2)=C(c2ccccc2)C1=O` [SB-300079], the “%Inh” value in the experiment on PAK2, with PAK3, in the experiment with PAK4, with PAK6, in the experiment with PAK7 and in the experiment on PCTK1 was 0% each time. Moreover, the “%Inh” value in the experiment with PCTK2 is 0%; in the experiment with PCTK3, 12%; in the experiment with PDGFRA, 0%; in the experiment on PDGFRB, 24%.

As to `COc1cc2ncn(-c3cc(OCc4ccncc4)c(C(N)=O)s3)c2cc1OC` [GSK336313], the “%Inh” value in the experiment on PAK2 is recorded as 3%; in the experiment on PAK3, 0%; in the experiment on PAK4, 0%; with PAK6 it was 4%; in the experiment with PAK7 it was 0%; in the experiment on PCTK1, 9%. The “%Inh” value is 0% in the experiment on PCTK2, 18% in the experiment with PCTK3, 0% in the experiment with PDGFRA and 27% in the experiment on PDGFRB.

Take `CCC(=O)c1c(-c2ccccc2)c2cc(Cl)ccc2c(=O)n1Cc1cc(S(C)(=O)=O)n(CC(N)=O)n1`: the “%Inh” value came to 5% in the experiment with PAK2; 0% in the experiment on PAK3; 5% in the experiment with PAK4; 1% with PAK6; 0% in the experiment on PAK7; 0% in the experiment with PCTK1. Further, the “%Inh” value with PCTK2 was 0%; in the experiment on PCTK3, 13%; in the experiment with PDGFRA, 0%; with PDGFRB, 10%.

With `Cc1cc(Nc2nc(-c3cccc(C)n3)nc3ccccc23)ccn1` [GW872411], the “%Inh” value amounted to 15% in the experiment with PAK2; 0% in the experiment with PAK3; 0% with PAK4; 0% in the experiment with PAK6; 17% in the experiment on PAK7; 0% in the experiment with PCTK1. In addition, the “%Inh” value in the experiment with PCTK2, with PCTK3, in the experiment on PDGFRA and with PDGFRB was 0% throughout.

For the compound `CCS(=O)(=O)c1ccc(OC)c(Nc2ncc(-c3ccc(F)cc3)o2)c1.Cl` [GW591947], the “%Inh” value in the experiment on PAK2 came to 13%; with PAK3 it was 0%; in the experiment on PAK4, 0%; with PAK6 it was 0%; with PAK7 it was 14%; in the experiment on PCTK1 it was 4%. Moreover, the “%Inh” value stood at 0% in the experiment on PCTK2, 16% in the experiment with PCTK3, 0% with PDGFRA and 24% in the experiment on PDGFRB.

As for `Cc1ccccc1COc1cc(-n2cnc3cc(Cl)ccc32)sc1C(N)=O` [GW813349], the “%Inh” value with PAK2 was found to be 0%; with PAK3, 0%; in the experiment with PAK4 it was 0%; in the experiment with PAK6 it was 1%; in the experiment with PAK7, 0%; in the experiment on PCTK1, 15%. For the same compound, the “%Inh” value with PCTK2 is recorded as 0%; with PCTK3, 0%; with PDGFRA it was 1%; with PDGFRB it was 0%.

In the case of `COc1cc(OC)cc(-c2cc3cnc(N)nc3nc2NC(=O)NC(C)(C)C)c1`, the “%Inh” value in the experiment on PAK2 was found to be 0%; in the experiment on PAK3 it was 0%; with PAK4, 0%; in the experiment on PAK6, 0%; in the experiment on PAK7, 9%; in the experiment with PCTK1, 0%. The “%Inh” value in the experiment on PCTK2, in the experiment with PCTK3, in the experiment on PDGFRA and in the experiment on PDGFRB was 0% each time.
